Source: the supplement of paper PMC11732987, “Enantioselective OTUD7B fragment discovery through chemoproteomics screening and high-throughput optimisation” (Communications Chemistry, 2025)

Columns and labels:
Test in all cases: log2 ratio of Biotin-Ahx-Ub-VS probe labelling (fragment/DMSO); higher = less target engagement (more negative = stronger competition), active = hit call of the paper (q ≤ 0.05, log2 ratio ≤ -1)
Settings in all cases: compound concentration: 200 uM; treatment time: 3 h
[1] = target: T1, OTUD6B (UniProt Q8N6M0)
T1 sequence (whole entry): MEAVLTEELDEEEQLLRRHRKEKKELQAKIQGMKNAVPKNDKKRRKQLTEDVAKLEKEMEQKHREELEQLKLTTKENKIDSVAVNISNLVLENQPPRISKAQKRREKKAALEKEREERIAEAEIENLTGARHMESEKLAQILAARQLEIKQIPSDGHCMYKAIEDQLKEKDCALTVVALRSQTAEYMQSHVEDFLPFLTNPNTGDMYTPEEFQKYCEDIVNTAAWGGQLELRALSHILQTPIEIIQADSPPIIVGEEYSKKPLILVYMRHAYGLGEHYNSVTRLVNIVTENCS
How it was run: (§1)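 Using Biotin-Ahx-Ub-VS at 0.5 µM final for 1 h, DUBs were labelled in HEK293T lysate (495 µg per sample) that had first been treated in triplicate with fragment at 200 µM or vehicle for 3 h. NeutrAvidin enrichment, LysC and trypsin digestion and diaPASEF LC-MS/MS followed. Spectronaut label-free quantities were global-median-normalised. Values are average log2 fragment/vehicle ratios by unpaired t-test, using proteins with ≥2 unique peptides.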

[2] = target: T2, OTUD7B (UniProt Q6GQQ9)
T2 sequence (whole entry): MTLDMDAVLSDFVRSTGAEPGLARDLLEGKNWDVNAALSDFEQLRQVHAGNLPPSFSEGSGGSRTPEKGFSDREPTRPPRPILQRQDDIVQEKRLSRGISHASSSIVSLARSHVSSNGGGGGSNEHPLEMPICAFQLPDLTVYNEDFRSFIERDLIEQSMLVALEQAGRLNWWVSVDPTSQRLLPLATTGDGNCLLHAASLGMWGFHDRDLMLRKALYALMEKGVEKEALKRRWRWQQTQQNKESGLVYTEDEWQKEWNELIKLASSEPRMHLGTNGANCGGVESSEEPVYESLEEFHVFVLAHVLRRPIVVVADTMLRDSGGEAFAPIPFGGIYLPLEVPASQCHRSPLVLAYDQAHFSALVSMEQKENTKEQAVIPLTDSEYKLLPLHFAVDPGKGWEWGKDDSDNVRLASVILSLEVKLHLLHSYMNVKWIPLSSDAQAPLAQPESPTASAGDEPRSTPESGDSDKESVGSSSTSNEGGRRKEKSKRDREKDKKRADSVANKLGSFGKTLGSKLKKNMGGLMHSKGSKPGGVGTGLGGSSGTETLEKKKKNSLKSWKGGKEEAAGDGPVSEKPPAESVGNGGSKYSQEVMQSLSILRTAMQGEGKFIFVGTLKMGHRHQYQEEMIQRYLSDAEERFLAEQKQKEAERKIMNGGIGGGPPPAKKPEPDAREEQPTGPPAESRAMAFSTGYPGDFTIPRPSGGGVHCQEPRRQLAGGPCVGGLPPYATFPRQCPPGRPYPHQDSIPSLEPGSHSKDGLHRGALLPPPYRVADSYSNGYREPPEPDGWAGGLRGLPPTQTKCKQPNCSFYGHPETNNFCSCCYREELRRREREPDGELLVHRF
How it was run: as §1

[3] = target: PRPF8 (UniProt Q6P2Q9)
How it was run: as §1

[4] = target: T3, PSMD7 (UniProt P51665)
T3 sequence (whole entry): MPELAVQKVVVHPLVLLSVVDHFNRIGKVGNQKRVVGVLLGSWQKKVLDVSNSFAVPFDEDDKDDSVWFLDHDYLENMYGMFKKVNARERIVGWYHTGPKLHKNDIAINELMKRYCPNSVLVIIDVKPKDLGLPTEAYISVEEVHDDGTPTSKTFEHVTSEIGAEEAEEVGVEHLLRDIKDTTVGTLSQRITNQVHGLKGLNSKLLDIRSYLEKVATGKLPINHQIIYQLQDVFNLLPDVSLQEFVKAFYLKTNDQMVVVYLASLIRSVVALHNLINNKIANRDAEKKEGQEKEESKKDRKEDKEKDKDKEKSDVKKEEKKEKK
How it was run: as §1

[5] = target: UCHL1 (UniProt P09936)
How it was run: as §1

[6] = target: T4, UCHL3 (UniProt P15374)
T4 sequence (whole entry): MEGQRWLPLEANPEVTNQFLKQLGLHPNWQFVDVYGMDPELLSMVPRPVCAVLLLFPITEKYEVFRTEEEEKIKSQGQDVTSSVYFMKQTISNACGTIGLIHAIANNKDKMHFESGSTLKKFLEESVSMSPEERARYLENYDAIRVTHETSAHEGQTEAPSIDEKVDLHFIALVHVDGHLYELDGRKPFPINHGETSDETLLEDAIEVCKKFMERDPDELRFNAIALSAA
How it was run: as §1

[7] = target: T5, UCHL5 (UniProt Q9Y5K5)
T5 sequence (whole entry): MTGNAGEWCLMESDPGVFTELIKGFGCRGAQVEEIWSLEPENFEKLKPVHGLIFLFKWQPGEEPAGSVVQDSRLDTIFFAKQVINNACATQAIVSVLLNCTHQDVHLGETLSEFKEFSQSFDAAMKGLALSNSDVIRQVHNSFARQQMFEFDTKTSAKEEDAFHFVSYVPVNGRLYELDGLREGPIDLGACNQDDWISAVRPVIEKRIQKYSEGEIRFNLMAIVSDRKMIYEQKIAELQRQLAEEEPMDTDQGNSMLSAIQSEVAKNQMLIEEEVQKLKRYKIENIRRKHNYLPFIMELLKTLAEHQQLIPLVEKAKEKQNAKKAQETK
How it was run: as §1

[8] = target: USP10 (UniProt Q14694)
How it was run: as §1

[9] = target: T6, USP15 (UniProt Q9Y4E8)
T6 sequence (whole entry): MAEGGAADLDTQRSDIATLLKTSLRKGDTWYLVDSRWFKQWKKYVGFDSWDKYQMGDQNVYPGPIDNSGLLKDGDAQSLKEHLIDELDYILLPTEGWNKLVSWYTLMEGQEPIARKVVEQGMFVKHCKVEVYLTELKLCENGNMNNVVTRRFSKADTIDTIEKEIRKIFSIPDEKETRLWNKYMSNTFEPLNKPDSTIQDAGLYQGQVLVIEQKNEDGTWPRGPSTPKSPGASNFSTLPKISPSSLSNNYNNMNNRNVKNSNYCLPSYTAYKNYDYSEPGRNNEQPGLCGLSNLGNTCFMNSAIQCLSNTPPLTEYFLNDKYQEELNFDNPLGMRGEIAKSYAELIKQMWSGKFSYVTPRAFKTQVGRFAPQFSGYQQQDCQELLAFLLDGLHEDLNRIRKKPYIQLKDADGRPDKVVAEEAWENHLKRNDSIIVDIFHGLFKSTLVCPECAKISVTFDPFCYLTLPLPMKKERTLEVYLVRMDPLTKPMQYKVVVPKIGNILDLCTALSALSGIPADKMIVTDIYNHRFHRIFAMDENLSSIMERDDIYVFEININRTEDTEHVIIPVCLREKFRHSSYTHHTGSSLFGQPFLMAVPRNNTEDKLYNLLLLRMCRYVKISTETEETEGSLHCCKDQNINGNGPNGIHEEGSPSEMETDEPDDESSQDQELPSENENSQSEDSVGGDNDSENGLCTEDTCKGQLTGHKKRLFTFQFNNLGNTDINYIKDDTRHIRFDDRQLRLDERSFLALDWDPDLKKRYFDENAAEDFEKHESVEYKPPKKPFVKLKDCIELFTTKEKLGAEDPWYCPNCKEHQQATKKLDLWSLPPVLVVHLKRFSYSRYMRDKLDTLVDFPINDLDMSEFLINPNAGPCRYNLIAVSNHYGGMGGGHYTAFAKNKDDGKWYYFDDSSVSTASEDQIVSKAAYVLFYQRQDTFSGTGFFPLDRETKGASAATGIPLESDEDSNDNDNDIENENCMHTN
How it was run: as §1

[10] = target: USP16 (UniProt Q9Y5T5)
How it was run: as §1

Measured: log2 ratio of Biotin-Ahx-Ub-VS probe labelling

Chain of UCHL1 (P09936 whole entry, looked up): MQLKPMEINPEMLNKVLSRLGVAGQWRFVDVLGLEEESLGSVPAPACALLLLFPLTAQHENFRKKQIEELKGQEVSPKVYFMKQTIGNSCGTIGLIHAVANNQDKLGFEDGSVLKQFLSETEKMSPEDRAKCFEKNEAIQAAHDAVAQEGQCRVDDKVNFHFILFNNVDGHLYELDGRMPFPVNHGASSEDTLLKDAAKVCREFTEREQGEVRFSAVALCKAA
Chain of USP16 (Q9Y5T5 whole entry, looked up): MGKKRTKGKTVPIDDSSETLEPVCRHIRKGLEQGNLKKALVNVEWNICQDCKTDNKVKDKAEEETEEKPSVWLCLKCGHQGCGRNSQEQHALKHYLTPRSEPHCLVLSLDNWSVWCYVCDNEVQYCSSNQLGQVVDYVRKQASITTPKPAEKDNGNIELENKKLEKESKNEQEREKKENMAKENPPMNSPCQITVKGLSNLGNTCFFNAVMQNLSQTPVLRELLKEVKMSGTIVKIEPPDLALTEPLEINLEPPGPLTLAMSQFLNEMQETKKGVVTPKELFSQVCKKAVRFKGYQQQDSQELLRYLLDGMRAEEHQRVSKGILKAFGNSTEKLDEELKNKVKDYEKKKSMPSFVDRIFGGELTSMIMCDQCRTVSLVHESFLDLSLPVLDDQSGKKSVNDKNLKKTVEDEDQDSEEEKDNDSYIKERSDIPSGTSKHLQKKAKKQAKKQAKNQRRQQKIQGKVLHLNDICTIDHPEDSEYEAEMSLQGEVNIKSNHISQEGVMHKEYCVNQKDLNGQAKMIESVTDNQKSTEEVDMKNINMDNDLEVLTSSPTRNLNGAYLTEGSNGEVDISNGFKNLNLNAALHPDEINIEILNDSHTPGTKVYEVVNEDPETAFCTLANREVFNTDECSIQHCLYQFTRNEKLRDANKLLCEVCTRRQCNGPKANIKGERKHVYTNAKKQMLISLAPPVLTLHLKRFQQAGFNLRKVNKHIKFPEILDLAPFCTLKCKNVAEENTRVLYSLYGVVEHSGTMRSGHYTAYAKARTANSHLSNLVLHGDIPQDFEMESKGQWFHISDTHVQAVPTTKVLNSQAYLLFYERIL
Chain of USP10 (Q14694 whole entry): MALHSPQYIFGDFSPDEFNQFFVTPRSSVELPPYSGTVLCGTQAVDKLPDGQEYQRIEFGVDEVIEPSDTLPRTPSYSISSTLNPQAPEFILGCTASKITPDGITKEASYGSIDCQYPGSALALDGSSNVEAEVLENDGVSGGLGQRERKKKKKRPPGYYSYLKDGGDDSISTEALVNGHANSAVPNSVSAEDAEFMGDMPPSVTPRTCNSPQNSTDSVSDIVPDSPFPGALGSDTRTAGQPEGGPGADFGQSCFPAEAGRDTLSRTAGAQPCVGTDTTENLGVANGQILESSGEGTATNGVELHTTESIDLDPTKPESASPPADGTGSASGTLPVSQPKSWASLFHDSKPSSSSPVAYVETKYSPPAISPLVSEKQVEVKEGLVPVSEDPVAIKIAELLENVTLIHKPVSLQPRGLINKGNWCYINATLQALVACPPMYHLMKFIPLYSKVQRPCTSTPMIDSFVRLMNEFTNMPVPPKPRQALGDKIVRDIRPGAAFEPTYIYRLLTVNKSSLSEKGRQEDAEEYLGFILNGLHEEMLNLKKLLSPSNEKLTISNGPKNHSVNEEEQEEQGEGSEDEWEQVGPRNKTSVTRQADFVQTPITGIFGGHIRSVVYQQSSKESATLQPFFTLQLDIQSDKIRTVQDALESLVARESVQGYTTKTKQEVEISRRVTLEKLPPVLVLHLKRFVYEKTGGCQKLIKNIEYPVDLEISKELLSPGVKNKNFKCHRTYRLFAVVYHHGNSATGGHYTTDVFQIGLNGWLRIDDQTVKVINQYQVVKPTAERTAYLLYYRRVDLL

O=C(CCl)NC1CCC(C(F)(F)F)CC1 (stereo not given)
inactive: [1] -0.153 | [2] -0.576 | [3] 0.103 | [4] -0.258 | [6] 0.327 | [7] -0.0657 | [8] -0.141 | [9] -0.158 | [10] -0.000805
active: [5] -1.31
